Bioassay records (PubChem)
RGS12 GoLoco inh = qHTS Assay for Inhibitors of RGS12 GoLoco Motif Activity (Red Fluorophore) | Guanine nucleotide-binding protein G(i) subunit alpha-1 (Homo sapiens), P63096 | Gai1:RGS12 GoLoco peptide FP, rhodamine, 10 min | Potency, µM (highest dose often 61.6 µM), for inactives: at the top dose activity, negative = inhibition, most hits filed as inhibitors | actives 0.44% (n = 230,000) | AID 880, 2007; active means well fitted inhibition curve with a large enough effect, not every such curve was filed as active; inactive means no such curve, though single readings can be large or run the other way; further: potency means the concentration at half of the fitted maximal effect; on the % scale 0 is the no-effect control and ±100 the full control effect; nearly all actives have a fitted effect of over 30% in size
HTT aggregate = qHTS Multiplex Assay to Identify Dual Action Probes in a Cell Model of Huntington: Aggregate Formation (GFP). PC12 HttQ103-GFP aggregates, Acumen cytometry, 40 h. Potency, µM (titrated, usually from 46.1 µM), inactives show at the top dose activity change, negative = inhibition, hits mostly inhibitors. actives 1.1% (n = 220,000). AID 1688, 2009; active means well fitted curve in the direction sought with a large enough effect; inconclusive means small, poorly fitted or top-dose-only effect, or another doubt; inactive means no such curve, though single readings can be large; an effect the other way counts as inactive or inconclusive; further: potency means the concentration at half of the fitted maximal effect; on the % scale 0 is the no-effect control and ±100 the full control effect; nearly all actives have a fitted effect of over 60% in size
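Ecdysone-promoter PC12 model expressing HTT exon 1 Q103 fused to GFP, induced by tebufenozide at 100 nM final. Compounds titrated; aggregates sized 1–25 µm scored on a 488 nm laser cytometer.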
HTT ATP protect = qHTS Multiplex Assay to Identify Dual Action Probes in a Cell Model of Huntington: Cytoprotection (ATP); actives 0.14% (n = 230,000); Potency, µM (highest dose often 56.4 µM), without a hit: cytoprotection (ATP increase), actives largely listed as activators; PC12 HTT-Q103 induced, cytoprotection, ATP luminescence, 40 h; active means well fitted curve in the direction sought with a large enough effect; inconclusive means small, poorly fitted or top-dose-only effect, or another doubt; inactive means no such curve, though single readings can be large; an effect the other way counts as inactive or inconclusive; further: potency means the concentration at half of the fitted maximal effect; % of control where 0% means no effect; nearly all actives have a fitted effect of over 45% in size
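Compounds added alongside 100 nM tebufenozide, which induces toxic Q103 huntingtin exon 1-GFP in stable PC12 cells; surviving cells quantified by luminescent ATP measurement. Medium: phenol red-free DMEM, 5% equine and 5% calf serum.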
ALDH1A1 inh = qHTS Assay for Inhibitors of Aldehyde Dehydrogenase 1 (ALDH1A1). Aldehyde dehydrogenase 1A1 (Homo sapiens), P00352. Purified ALDH1A1, NADH fluorescence, propionaldehyde substrate. Potency, µM (doses to about 75.3 µM), for the others: at the highest dose activity, negative = inhibition, hits mostly inhibitors. actives 7.3% (n = 220,000). AID 1030, 2008;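 further: potency means the concentration at half of the fitted maximal effect; plate controls were no enzyme wells and a reference inhibitor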
Target sequence (P00352 whole entry, looked up): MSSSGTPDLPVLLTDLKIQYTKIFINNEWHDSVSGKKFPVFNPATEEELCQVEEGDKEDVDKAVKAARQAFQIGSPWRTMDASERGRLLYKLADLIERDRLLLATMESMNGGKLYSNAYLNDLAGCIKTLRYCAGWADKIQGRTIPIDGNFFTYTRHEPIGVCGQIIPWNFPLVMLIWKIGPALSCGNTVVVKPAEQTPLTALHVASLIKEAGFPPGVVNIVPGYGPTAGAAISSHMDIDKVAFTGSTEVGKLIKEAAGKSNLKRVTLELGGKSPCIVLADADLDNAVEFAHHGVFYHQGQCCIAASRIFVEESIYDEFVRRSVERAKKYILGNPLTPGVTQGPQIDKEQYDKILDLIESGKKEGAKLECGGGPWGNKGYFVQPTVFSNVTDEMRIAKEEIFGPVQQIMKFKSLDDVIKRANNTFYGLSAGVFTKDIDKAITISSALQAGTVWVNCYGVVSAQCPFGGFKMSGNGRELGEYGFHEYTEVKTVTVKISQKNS
HPGD inh = qHTS Assay for Inhibitors of HPGD (15-Hydroxyprostaglandin Dehydrogenase) | 15-hydroxyprostaglandin dehydrogenase [NAD(+)] (Homo sapiens), P15428 | purified HPGD, NADH fluorescence kinetic, PGE2 substrate | Potency, µM, without a hit: at the highest dose activity change, negative = inhibition, hits mostly inhibitors | actives 4.3% (n = 150,000) | AID 894, 2007; further: potency means the concentration at half of the fitted maximal effect; on the % scale 0 is the no-effect control and ±100 the full control effect
Target sequence (P15428 whole entry, looked up): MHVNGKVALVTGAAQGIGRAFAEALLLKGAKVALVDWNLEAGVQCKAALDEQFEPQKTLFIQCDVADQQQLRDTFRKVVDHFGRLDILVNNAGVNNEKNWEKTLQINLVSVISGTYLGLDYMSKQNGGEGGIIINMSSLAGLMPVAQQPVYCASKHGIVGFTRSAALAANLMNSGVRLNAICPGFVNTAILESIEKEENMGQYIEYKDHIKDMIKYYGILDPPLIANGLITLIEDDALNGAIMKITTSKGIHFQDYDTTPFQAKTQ
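NADH formation kinetics: reaction with 30 uM PGE2 and 1 mM NAD+ (final), 20 nM enzyme, Tris-HCl pH 8 with Tween 20, after 15 min compound preincubation at room temperature. Fluorescence change, last versus first of five reads.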
PNC assembly inh = High Content Assay for Compounds that inhibit the Assembly of the Perinucleolar Compartment. PC3M PTB-GFP, PNC prevalence imaging, 16 h; stronger effect = lower value. activity change (PNC), negative = inhibition, % at 10 µM. actives 3.1% (n = 140,000);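 active means readout at or below -70, meaning at least 70% loss of cells showing the perinucleolar compartment, a nuclear body marking cancer cells; inconclusive means readout between -30 and a set limit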;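 further: plate controls were DMSO wells for no effect and camptothecin positive control wells for full effect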
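PC3M cells stably expressing PTB-GFP, 750–1000 cells/well, treated 16 h at 37 °C with compound (23 nl of library stock), in duplicate. After paraformaldehyde fixation and Hoechst stain, imaged at 20x; PNC prevalence scored by image analysis.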
* hit, by the source's call; ? = inconclusive; · = not tested or not shown; [ ] = another dose, or the depositor's remark. Only some compounds are listed: those with a hit (about 11% of all), similar ones and a draw of the others. Unless noted, the call rests on the fitted dose curve; in most records, active means well fitted inhibition curve with a large enough effect (not every such curve was filed as active); inconclusive means small, poorly fitted or top-dose-only effect, or another doubt; inactive means no such curve, though single readings can be large or run the other way.

SMILES	RGS12 GoLoco inh	HTT aggregate	HTT ATP protect	ALDH1A1 inh	HPGD inh	PNC assembly inh
O=C(CSc1n[nH]c(-c2ccncc2)n1)c1ccccc1	5.8%	-13.7%	10.3%[10 µM]	-6.8%	?	19.7
CC(C)(C)C(=O)NC(=S)Nc1ccc(S(=O)(=O)Nc2nccs2)cc1	5.6%	9.1%	·	?	·	·
CC(=O)Nc1ccc2c(c1)N(C(=O)CN(C)C)c1ccccc1CC2	1.4%	18.0%	17.1%	-14.4%	-19.0%	19.3
O=C1C2CC=C(Cl)CC2C(=O)N1CC1Cc2ccccc2CO1 (configuration not stated)	-2.6%	10.6%	-35.4%	22.4µM*	22.4µM*	-6.5
O=C(NCc1cccs1)c1csc2c1CCCCC2	6.9%	10.1%	-9.4%	?	22.4µM*	-19.0
CC(=O)c1cc2c(cc1NC(=O)CN1CCCCCCC1)OCO2	-3.7%	-16.0%	1.4%[10 µM]	10µM*	-10.0%	18.3
O=C(Cc1c(F)cccc1Cl)Nc1ccccc1N1CCCCC1	-4.0%	-4.7%	-44.5%	1.3%	·	·
NC(=O)C1CCN(CC(=O)Nc2ccccn2)CC1	-0.6%	2.24µM*	-0.2%	12.6%	-5.5%	?
COc1ccccc1C(=O)Nc1cccc(N(C)S(C)(=O)=O)c1	-11.4%	-26.7%	3.8%[10 µM]	-4.2%	-14.2%	-100.0*
O=c1[nH][nH]cc1C=Nc1cc(Cl)ccc1O	1.6%	-20.9%	14.1µM*	-2.5%	·	·
COc1cc(C2CC(c3cccnc3)=NN2c2ccc(F)cc2)cc(OC)c1OC (configuration not stated)	4.8%	-9.4%	-52.5%	?	·	·
O=C(C[n+]1ccccc1)N/N=C/c1cccs1	23.7%	-4.0%	-1.4%	5.8%	·	·
O=C1C(Nc2ccc(O)cc2)=C/C(=N/S(=O)(=O)c2cccs2)c2ccccc21	-2.1%	2.51µM*	-56.9%[10 µM]	?	·	·
Cc1cccc(Sc2c([N+](=O)[O-])ncn2C)c1	-2.4%	9.9%	23.7%	0.1%	5.01µM*	-7.4
CC1(C)S[C@H]2C(NC(=O)[C@@H](N)c3ccc(O)cc3)C(=O)N2[C@@H]1C(=O)O (some centres not stated)	3.4%	0.8%	-20.3%	4.0%	-8.3%	·
COc1ccc(NS(=O)(=O)c2ccc(S(=O)(=O)N3CCCC3)cc2)cc1Cl	-4.5%	?	31.5%	12.6µM*	-8.2%	-5.8
COC(=O)c1ccc(C(NC(=O)OCc2ccccc2)/C(F)=C/[C@@H](C)C(=O)NCc2nc3ccccc3s2)cc1 (some centres not stated)	4.4%	·	-0.4%	4.8%	-12.7%	·
CCn1c(C)nc2cc(C(=O)n3cc(C(=O)c4ccccc4O)cn3)ccc21	·	2.0%	-31.7%	3.9%	·	?
COc1cccc([C@@H]2Oc3ccc(OC)cc3C(=O)[C@H]2OC(=O)NS(=O)(=O)c2ccc(F)cc2)c1	3.6%	·	-75.2%	3.3%	-16.7%	·
COc1ccc2cc1Oc1ccc(cc1)CC1c3c(cc(OC)c4c3Oc3cc5c(cc3O4)CCNC5C2)CCN1C (configuration not stated)	6.7%	3.98µM*	-96.1%[10 µM]	·	·	·
Cc1cc(C)nc(SCCC(=O)N(C)C)n1	1.3%	14.2%	-4.2%	2.7%	-15.5%	21.2
CCSC1=C(C#N)C(c2ccccc2Cl)CC(=O)N1 (configuration not stated)	-1.2%	2.4%	-14.4%	?	-8.4%	-10.3
Nc1nonc1C(=O)N1CCCC1	59.9%	-10.5%[9.22 µM]	-8.5%[10 µM]	-4.2%	·	·
COc1cccc(Nc2cc(C)nc3nc(C)nn23)c1	6.6%	-7.6%	-13.7%	10.4%	-11.0%	45.3
O=C(C1CC1)N1CCN(c2ccnc3cc(Cl)ccc23)CC1	6.9%	-14.6%	·	42.0%	·	·
SMILES	RGS12 GoLoco inh	HTT aggregate	HTT ATP protect	ALDH1A1 inh	HPGD inh	PNC assembly inh
COC(=O)c1c(NC(=O)Nc2ccc(Cl)cc2)sc(C)c1C	6.0%	5.0%	-10.2%	-16.2%	-22.4%	-16.4
CCc1ccc(C2=NNC(=Nc3cccc(S(=O)(=O)N(C)C)c3)SC2)cc1	7.5%	?	18.2%[10 µM]	-0.3%	-5.3%	6.2
O=C(Nc1ccccc1C(=O)N1CCOCC1)c1cccc(S(=O)(=O)N2CCCC2)c1	8.4%	-18.4%	7.4%	-5.8%	-2.0%	-89.5*
CCC(C)(C)C	12.6%	·	-1.1%	2.9%	-19.3%	·
O=C(COC(=O)c1ccccn1)Nc1cc(Cl)ccc1Cl	-5.8%	18.3%	5.1%[10 µM]	-3.2%	-3.5%	23.5
Cc1ccc(C)n1-c1ccc(-c2nnc3n2CCCCC3)s1	9.8%	6.9%	24.4%	?	3.16µM*	6.8
O=C(Nc1ccc2c(c1)OC1(CCCC1)O2)C1CC1	-3.9%	-15.1%	-31.9%	1.4%	-15.4%	17.7
COc1ccc(NC(=S)Nc2ccc(OC(F)F)cc2)cn1	-2.2%	-0.9%	-15.6%	0.5%	·	·
COc1ccccc1C(=O)CSc1n[nH]c(N)n1	8.2%	7.6%	-12.4%	11.2µM*	-22.6%	-26.0
Cc1ccc(N(CC(N)=O)C2SC(=O)NC2=O)cc1 (configuration not stated)	-4.5%	-1.1%	-7.2%[10 µM]	?	-15.0%	?
C=CCNC(=S)/C(=C(\[O-])c1ccc(Cl)cc1)[n+]1ccccc1	30.5%	3.8%[9.22 µM]	3.5%[10 µM]	14.1µM*	·	·
O=C(Nc1nnc(COc2ccc(Cl)cc2)s1)C1CCCO1 (configuration not stated)	-7.6%	-2.5%	-24.3%[0.074 µM]	10µM*	17.8µM*	?
CCc1cc2c(=O)n(Cc3ccccc3)c(SC3CCOC3=O)nc2s1 (configuration not stated)	8.4%	2.1%	-6.6%	2.82µM*	·	·
CCC(C)NC(=O)Cn1cc(S(=O)(=O)N2CCN(c3ccccc3F)CC2)c2ccccc2c1=O (configuration not stated)	12.3%	-4.6%	1.7%	-11.0%	·	·
COc1ccc(S(=O)(=O)N(Cc2cccs2)C2CCCC2)cc1	8.6%	?	6.4%[0.074 µM]	8.91µM*	-11.7%	-9.7
O=C(CCl)N(Cc1ccccc1)c1ccccc1	3.9%	?	-22.0%[10 µM]	0.0794µM*	·	·
Cc1c(C(=O)COC(C)(C)C)[nH]c2ccccc12	-1.1%	?	2.6%[10 µM]	6.31µM*	4.47µM*	?
Brc1ccc2c(c1)OCCOCCOc1cc(Br)ccc1OCCOCCOCCO2	-5.2%	25.1µM*	-16.7%[10 µM]	2.5%	-10.5%	16.6
